This note sets out measurements from the supplement of paper PMC10127200.

Molecules are shown by their SMILES. Counter-ions that a name gives are not always drawn.

Assay in all cases: Euclidean distance of Cell Painting phenotypic profile (signed KS, 77 features) to DMSO centroid (dimensionless distance); higher = stronger phenotypic change vs DMSO (phenoactivity)
Common to all, as to details: 48 h; 5 or 10 uM (library dependent)

The subject of one experiment is 786-O. The procedure, abridged: (§1)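 Stained cells were imaged confocally at 20X with 9 fields per well, after 48 h of exposure to library compounds at 10 or 5 uM (set by library; 0.1% DMSO final). The cells were five cancer lines and a healthy fibroblast line. From the images, Harmony extracted 77 features, each expressed as a signed Kolmogorov-Smirnov statistic relative to same-plate vehicle wells. Phenoactivity is measured as Euclidean distance to the median vehicle profile, using plate-position-corrected, correlation-weighted profiles averaged across replicates at the top dose.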

A further experiment deals with A549. An outline of the steps: as §1
In a further experiment the test system is FB. An outline of the steps: as §1
The test system of a further experiment is HEPG2. The procedure, abridged: as §1
A further experiment deals with OVCAR4. The procedure, abridged:
as §1

For a further experiment, the system named is DU145. The procedure, abridged: as §1

Regarding `Cc1cccc(C)c1NC(=O)CN1CCCC1=O` [Nefiracetam], the Euclidean distance came to 1.15 with 786-O; 0.499 in the experiment on A549; 0.708 in the experiment with FB; 1.11 in the experiment with HEPG2; 1.2 in the experiment with OVCAR4.

For `CO[C@]12C[C@@H](COC(=O)c3cncc(Br)c3)CN(C)[C@@H]1Cc1cn(C)c3cccc2c13` [Nicergoline], the Euclidean distance came out at 1.37 with 786-O; 0.701 in the experiment with A549; 0.963 in the experiment on FB; 0.72 in the experiment with HEPG2; 0.762 in the experiment on OVCAR4.

`CN1CCCCC1Cn1cc(C(=O)c2cc([N+](=O)[O-])ccc2I)c2ccccc21` (stereo not given): the Euclidean distance was 0.823 in the experiment with 786-O; 1.18 in the experiment with A549; 1.02 in the experiment with DU145; 1.47 with FB; 1.19 with OVCAR4.

In the case of `Cc1ccc2c(c1)[C@]13CCCC[C@@H]1[C@H](C2)N(C)CC3` [Dimemorfan phosphate], the Euclidean distance in the experiment on 786-O was determined as 1.28; in the experiment with A549, 1.25; in the experiment with DU145, 1.36; in the experiment with FB it was 3.6; with HEPG2, 2.34; in the experiment with OVCAR4, 1.19.

With `Cc1cccc(C(C)c2c[nH]cn2)c1C` (stereo not given) [Medetomidine HCl], the Euclidean distance was found to be 0.819 in the experiment with 786-O; 0.591 in the experiment with A549; 0.87 in the experiment with DU145; 0.682 in the experiment on FB; 0.602 in the experiment on HEPG2; 1.07 in the experiment on OVCAR4.

Consider `CCCCCCCCC(=O)NCc1ccc(O)c(OC)c1` [Nonivamide], for which the Euclidean distance in the experiment on 786-O is 1.37; in the experiment with A549 it was 0.987; with FB, 0.925; in the experiment with HEPG2 it was 0.607; with OVCAR4 it was 1.31.

In the case of `O=C(CC1NCCCC1O)Cn1cnc2cc(Br)c(Cl)cc2c1=O` (stereo not given) [Halofuginone], the Euclidean distance was found to be 3.67 in the experiment with 786-O; 3.22 in the experiment on A549; 3.62 in the experiment with FB; 3.81 with HEPG2; 3.65 with OVCAR4.

For `CC(C)N(CCNC(=O)CN1CCCC1=O)C(C)C` [Pramiracetam], the Euclidean distance with 786-O was 1.35; with A549, 1.08; in the experiment on DU145, 0.543; in the experiment with FB it was 0.932; in the experiment with HEPG2 it was 0.534; in the experiment on OVCAR4, 0.853.

Regarding `CN1C(=O)CCS(=O)(=O)C1c1ccc(Cl)cc1` (stereo not given) [Chlormezanone], the Euclidean distance in the experiment with 786-O amounted to 1.52; in the experiment on A549, 0.681; in the experiment with FB, 0.695; with HEPG2 it was 0.59; in the experiment on OVCAR4, 1.23.

As for `O=[N+]([O-])/C=C/c1ccc2c(c1)OCO2`, the Euclidean distance is 4.42 in the experiment on 786-O; 2.25 in the experiment on A549; 0.868 with DU145; 2.39 in the experiment on FB; 0.782 in the experiment on HEPG2; 2.34 with OVCAR4.

Consider `C[C@]12CC[C@H]3[C@@H](CC[C@@]45O[C@@H]4C(O)=C(C#N)C[C@]35C)[C@@H]1CC[C@@H]2O` [Trilostane], for which the Euclidean distance came out at 1.94 in the experiment with 786-O; 1.35 in the experiment on A549; 0.851 with FB; 1.01 with HEPG2; 1.12 with OVCAR4.

On to `O=c1cccc2n1C[C@@H]1CNC[C@H]2C1` [Cytisine], for which the Euclidean distance turned out to be 1.35 in the experiment with 786-O; 0.65 in the experiment with A549; 1.05 with FB; 1.09 in the experiment with HEPG2; 2.07 in the experiment with OVCAR4.

In the case of `CC(=O)c1c(O)cc(C)oc1=O` [Sodium dehydroacetate], the Euclidean distance in the experiment with 786-O was found to be 0.865; with A549 it was 0.572; in the experiment on FB it was 0.998; in the experiment with HEPG2 it was 0.348; with OVCAR4 it was 0.896.

Consider `COc1ccc(C(=O)N2CCCC2=O)cc1` [Aniracetam], for which the Euclidean distance in the experiment on 786-O stood at 0.962; in the experiment on A549 it was 1.09; with FB, 1.01; with HEPG2, 0.635; in the experiment on OVCAR4, 1.07.

Turning to `CNC(C)Cc1ccccc1OC` (stereo not given) [Methoxyphenamine Hydrochloride], the Euclidean distance in the experiment on 786-O was 0.913; in the experiment on A549, 1.83; in the experiment with DU145, 0.725; in the experiment with FB, 1.38; with HEPG2 it was 0.34; in the experiment with OVCAR4, 2.5.

`O=C([O-])C(Cl)Cl.[Na+]` [Sodium dichloroacetate (DCA)]: the Euclidean distance was found to be 0.79 in the experiment with 786-O; 0.753 in the experiment on A549; 0.544 with DU145; 0.681 in the experiment on FB; 0.496 in the experiment on HEPG2; 1.4 in the experiment with OVCAR4.

`CC[C@H](C)[C@@H]([C@@H](CC(=O)N1CCC[C@H]1[C@H](OC)[C@@H](C)C(=O)N[C@H](C)[C@@H](O)c1ccccc1)OC)N(C)C(=O)[C@@H](NC(=O)[C@@H](NC)C(C)C)C(C)C` [Monomethyl auristatin E (MMAE)]: the Euclidean distance was found to be 3.13 in the experiment on 786-O; 2.69 with A549; 4.69 with DU145; 2.93 in the experiment with FB; 3.85 in the experiment with HEPG2; 3.16 in the experiment on OVCAR4.

Consider `CCOC(=O)Nc1ccc(NCc2ccc(F)cc2)cc1N` [Retigabine 2HCl], for which the Euclidean distance in the experiment with 786-O amounted to 0.771; with A549, 1.35; with DU145, 0.995; with FB, 0.958; in the experiment with HEPG2, 0.601; in the experiment on OVCAR4, 0.882.

With `CCCCCc1cc(O)cc(O)c1` [Olivetol], the Euclidean distance is 1.12 in the experiment on 786-O; 0.742 with A549; 0.801 with DU145; 0.7 with FB; 0.393 with HEPG2; 0.946 in the experiment on OVCAR4.

Turning to `O=C(O)c1nn(Cc2ccc(Cl)cc2Cl)c2ccccc12` [Lonidamine], the Euclidean distance amounted to 0.877 in the experiment with 786-O; 1.12 in the experiment on A549; 1.09 in the experiment with FB; 0.957 with HEPG2; 1.52 in the experiment with OVCAR4.

On to `CCOC(=O)c1cncn1[C@H](C)c1ccccc1` [Etomidate], for which the Euclidean distance is 2.62 in the experiment with 786-O; 1.77 in the experiment with A549; 2.36 with DU145; 2.6 in the experiment with FB; 1.08 in the experiment with HEPG2; 1.9 in the experiment on OVCAR4.

As to `COC1=C[C@@H]2[C@@H]3Cc4ccc(OC)c(O)c4[C@]2(CCN3C)CC1=O` [Sinomenine], the Euclidean distance is 0.934 in the experiment with 786-O; 0.651 in the experiment with A549; 0.89 with FB; 0.668 with HEPG2; 0.854 in the experiment on OVCAR4.

Take `C=CC(=O)N[C@H]1C=C(C)c2c(-c3cnc4ccccc4c3)c3c(N)ncnc3n2C1`: the Euclidean distance with 786-O was 1.49; with A549, 1.6; in the experiment with FB, 1.95; in the experiment on HEPG2 it was 1.26; in the experiment on OVCAR4, 1.39.
